Records with an inconclusive call do not appear. Calls of active or inactive are those of the source. The call rests on the fitted dose curve; in most records, active means well fitted curve in the direction sought with a large enough effect; inconclusive means small, poorly fitted or top-dose-only effect, or another doubt; inactive means no such curve, though single readings can be large; an effect the other way counts as inactive or inconclusive.

Results on six compounds are retold here after PubChem BioAssay (NCATS).

The subject of experiment [1] is Zika virus NS2B-NS3 protease (linked construct). In words: Primary screen NINDS Rhodamine qHTS for Zika virus inhibitors (AID 1347160). Further: nearly all actives have a fitted effect of over 55% in size. Further: potency means the concentration at half of the fitted maximal effect. In a few lines:
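Kinetic fluorescence (Ex 480 nm, Em 540 nm) over 15 min with 1.5 microM Rhodamine110 peptide and 25 nM linked protease.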

Experiment [2] can be described thus: Panc-1005 Cancer Cell Toxicity qHTS against the NCATS CANVASS Library (AID 1347349). Further: nearly all actives have a fitted effect of over 60% in size. Further: potency means the concentration at half of the fitted maximal effect. Summed up:
(§1)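 ATP content after 72 h treatment, detected by CellTiter-Glo luminescence (15min room-temperature development), reflects cell viability. Wells contained 1000 cells and received compounds at 11 concentrations.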
(Quantitative high-throughput screening tests each substance at several concentrations.)

Experiment [3] in a line: SW1088 Cancer Cell Toxicity qHTS against the NCATS CANVASS Library (AID 1347350). Further: nearly all actives have a fitted effect of over 75% in size. Further: potency means the concentration at half of the fitted maximal effect. Summed up: as §1
Experiment [4] can be described thus: COV-362 Cancer Cell Toxicity qHTS against the NCATS CANVASS Library (AID 1347352). Further: potency means the concentration at half of the fitted maximal effect. In a few lines:
(§2)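 Cells at 1000/well were given compound 4 h after plating in an 11-point series. Viability was read by CellTiter-Glo luminescence after 72 h at 37 degrees C.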

Experiment [5] can be described thus: A2780 Cisplatin Sensitive Ovarian Cancer Cell Toxicity qHTS against the NCATS CANVASS Library (AID 1347353). Further: nearly all actives have a fitted effect of over 60% in size. Further: potency means the concentration at half of the fitted maximal effect. In a few lines: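 A2780 cells, 750/well, settled 4 h at 37 °C, then treated with an 11-point compound series for 72 h. Viability was read as ATPLite luminescence after 10 min at room temperature, with bortezomib as control.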
Experiment [6] is described as follows: UWB1.289-WTBRCA1 Cancer Cell Toxicity qHTS against the NCATS CANVASS Library (AID 1347354). Further: potency means the concentration at half of the fitted maximal effect. Summed up: as §2
The nature of experiment [7]: HEK-293 Cancer Cell Toxicity qHTS against the NCATS CANVASS Library (AID 1347355). Further: nearly all actives have a fitted effect of over 65% in size. Further: potency means the concentration at half of the fitted maximal effect. On outcome: series mostly up to about 46 µM. In a few lines: as §2
Experiment [8] has as its system NAD(P)H diaphorase (Clostridium kluyveri). Nature of the experiment: Diaphorse counterscreen qHTS: Assay Interference Panel against the NCATS CANVASS Library (AID 1347362). Summed up:
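Counterscreen for coupling-enzyme interference: resorufin fluorescence from resazurin/NADH turnover, read after 5 min at room temperature. Compounds were tested over an 11-point series after 15 min dark preincubation with diaphorase in PBS-Tween.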
(In general: A counterscreen serves to expose hits that act by an unwanted route or on another target.)

The nature of experiment [9]: KB-8-5-11 Cancer Cell Toxicity qHTS against the NCATS CANVASS Library (AID 1347364). Further: nearly all actives have a fitted effect of over 75% in size. Further: potency means the concentration at half of the fitted maximal effect. Summed up: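 KB-8-5-11 cells, 500/well in DMEM + 10% FBS, given compounds in an 11-point series. Incubated 72 h at 37 °C. Viability by CellTiter-Glo luminescence. Confirmation also run with 1 uM tariquidar.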
A short description of experiment [10]: SDT Cancer Cell Toxicity qHTS against the NCATS CANVASS Library (AID 1347365). Further: nearly all actives have a fitted effect of over 60% in size. Further: potency means the concentration at half of the fitted maximal effect. In a few lines: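 SDT dog glioma cells (500/well) exposed to an 11-point compound series for 72 hr at 37C, 5% CO2. Cytotoxicity read as ATP content by CellTiterGlo luminescence; bortezomib titration as control.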
A short description of experiment [11]: G06 Cancer Cell Toxicity qHTS against the NCATS CANVASS Library (AID 1347368). Further: nearly all actives have a fitted effect of over 60% in size. Further: potency means the concentration at half of the fitted maximal effect. Summed up:
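G06 dog glioma cells, 500 per well, exposed 72 hr at 37C, 5% CO2 to compounds in an 11-point series. Cytotoxicity read as ATP content by CellTiterGlo luminescence.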

Experiment [12] has as its target Nuclear receptor subfamily 1 group I member 3 (Homo sapiens) (UniProt Q14994). In words: qHTS for Constitutive Androstane Receptor (CAR) Antagonist screened against the NCATS CANVASS Library (AID 1347372). Further: potency means the concentration at half of the fitted maximal effect. In a few lines: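 HepG2-CYP2B6-hCAR double-stable cells plated, 4hr attach; cpd pin-transferred; CITCO 50 nM final; 24hr 37C/5% CO2; CellTiter-Fluor 1hr (fluorescence), then ONE-Glo luminescence.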

Experiment [13] can be described thus: qHTS for Hypoxia signaling pathway (HIF-1) agonists against the NCATS CANVASS Library (AID 1347375). Further: potency means the concentration at half of the fitted maximal effect. In a few lines: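 HRE-bla ME-180 cells (0.5% dialyzed FBS) were pre-incubated 5 hrs at 37C, then exposed to compounds in an 11-point series for 17 hrs. Read-out was CCF4-AM beta-lactamase FRET (460/530 nm emissions), with CellTiter-Glo viability in the same wells.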

A short description of experiment [14]: DH5-alpha competent E. coli microbial cell viability qHTS against the NCATS CANVASS Library (AID 1347377). The conditions noted are these: outcome: dose series up to 46.1 µM unless noted. Summed up: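 DH5-alpha E. coli suspension was exposed to an 11-point compound series overnight at 37 °C. Viable cells quantified by ATP luminescence (BacTiter-Glo) after 20 min at room temperature.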

Experiment [15] in a line: qHTS for Activators of p53 Stress Response Pathway screened against the NCATS CANVASS Library (AID 1347388). Summed up: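 Beta-lactamase reporter driven by p53 response elements in HCT-116 cells, read as the 460 nm/530 nm emission ratio after CCF4 loading, following 16 h of exposure to an 11-point series. Cell viability was measured in the same wells by CellTiter-Glo luminescence.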

Experiment [16] can be described thus: qHTS assay for small molecule disruptors of mitochondrial membrane potential screened against the NCATS CANVASS Library (AID 1347389). Further: nearly all actives have a fitted effect of over 60% in size. Further: potency means the concentration at half of the fitted maximal effect. Summed up:
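HepG2 cells (2,000/well) plated overnight, then exposed to compounds in 11-point qHTS series for 1 h at 37C before 30 min Mito-MPS dye; depolarization read as fall in red aggregate (590 nm) to green monomer (535 nm) fluorescence.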

Experiment [17] can be described thus: qHTS for activators of Nrf2/ARE signaling pathway screened against the NCATS CANVASS Library (AID 1347391). Further: nearly all actives have a fitted effect of over 60% in size. Further: potency means the concentration at half of the fitted maximal effect. Summed up: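 ARE-bla HepG2 beta-lactamase reporter cells exposed to compounds for 16 h at 37C; CCF4 substrate 2 h, fluorescence at ex 405 nm, em 460/530 nm. Viability by CellTiter-Glo luminescence.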
Experiment [18] is described as follows: qHTS for activators of dead-cell proteases activity screened against the NCATS CANVASS Library (AID 1347392).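 Further: luminescence from protease leaking out of membrane-damaged cells cleaving impermeant substrate; rising signal means more cytotoxicity.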 Further: potency means the concentration at half of the fitted maximal effect. Summed up: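 Compounds are pin-transferred onto attached HepG2 cells, giving 11 final concentrations. After 5 h at 37C, AAF-aminoluciferin reagent is added and luminescence is recorded at room temperature.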
A short description of experiment [19]: qHTS for inhibitors of Wild type Zika virus screened against the NCATS CANVASS Library (AID 1347396). Further: potency means the concentration at half of the fitted maximal effect. In a few lines:
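Protection against wild-type Zika cytopathic effect is measured in African green monkey Vero 766 cells exposed to an 11-point compound series. Surviving cells are quantified by CellTiter Glo luminescence after 72 h.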

Experiment [20] in a line: Redox Reaction Profiling qHTS: Assay Interference Panel against the NCATS CANVASS Library (AID 1347401). Further: potency means the concentration at half of the fitted maximal effect. Summed up:
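Cell-free redox surrogate: 5 uM resazurin + 200 uM DTT, 50 mM HEPES pH 7.3/50 mM NaCl; cpds pinned, 11-pt qHTS; Ex525/Em598 read t0 and t=15 min, dark.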

Nuclear receptor subfamily 1 group I member 3 (Homo sapiens), sequence (Q14994 whole entry, looked up): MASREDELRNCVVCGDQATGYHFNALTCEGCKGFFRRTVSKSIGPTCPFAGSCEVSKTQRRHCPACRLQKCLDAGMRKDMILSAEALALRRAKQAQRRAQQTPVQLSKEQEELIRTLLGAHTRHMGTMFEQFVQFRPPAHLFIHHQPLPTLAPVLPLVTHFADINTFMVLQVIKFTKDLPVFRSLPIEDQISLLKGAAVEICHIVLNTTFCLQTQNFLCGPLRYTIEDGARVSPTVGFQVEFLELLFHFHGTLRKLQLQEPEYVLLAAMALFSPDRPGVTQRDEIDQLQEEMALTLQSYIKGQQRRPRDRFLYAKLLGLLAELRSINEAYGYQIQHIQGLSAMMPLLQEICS

On to `CC1C(=O)C23CCC1C[C@]21O[C@@H]2C(C)(C)C=CC(=O)[C@@]23COC1=O` (some centres not stated), for which, in [1], the Potency was 31.1 µM (active). For the same compound, the Potency result in [2], in experiment [3], in experiment [4], in [5], in experiment [6] and in [7] was “inactive” in each case. The Potency entry in experiment [8], in experiment [9], in experiment [10], in [11], in experiment [12] and in [13] was “inactive” in each case. For the same compound, the Potency entry in [15], in [16], in [17], in experiment [18], in experiment [19] and in experiment [20] was “inactive” each time. Besides, the compound was classed as inactive in [14].
Consider `C[C@]12CC[C@]3(C1)[C@H](CC2=O)CC(OC(=O)c1ccccc1)[C@H]1[C@@](CO)(C(=O)O)CCC[C@@]13C` (some centres not stated), for which the results for the Potency in experiment [1], in experiment [11] and in [17] were 49.3 µM (active), 10.5 µM (active) and 18.6 µM (active), respectively. Further, the Potency result in [2], in experiment [3], in [4], in experiment [5], in experiment [6] and in [7] was “inactive” in each case. The Potency result in experiment [8], in experiment [9], in [10], in experiment [12], in experiment [13] and in [15] was “inactive” throughout. Also, the Potency entry in [16], in experiment [18], in experiment [19] and in experiment [20] was “inactive” throughout. Besides, the result in experiment [14] was inactive.
`O=C(O)[C@@]12COC3(O)C1CCN1CC[C@H]3[C@@H]1c1c2[nH]c2ccccc12`: the Potency entry in [1], in [2], in [3], in [4], in experiment [5] and in [6] was “inactive” in each case. Also, the Potency result in experiment [7], in experiment [8], in experiment [9], in experiment [11], in experiment [12] and in experiment [13] was “inactive” in each case. The Potency result in experiment [15], in experiment [16], in [17], in experiment [18] and in [19] was “inactive” throughout. The outcome in [14] was inactive. In experiment [20], the Potency was 21.5 µM (active).
Take `CC(=O)NC[C@@H]1O[C@H](CC/C=C(C)/C(C)=C/C=O)[C@H](C)C[C@H]1O`: in experiment [1], the Potency is 49.3 µM (active). The Potency entry in experiment [2], in experiment [3], in experiment [4], in [6], in experiment [7] and in experiment [8] was “inactive” throughout. Further, the Potency entry in experiment [9], in experiment [11], in experiment [12], in experiment [13], in experiment [15] and in experiment [16] was “inactive” in each case. For the same compound, the Potency result in experiment [18], in experiment [19] and in [20] was “inactive” throughout. For the same compound, in experiment [14], the call was inactive.
Consider `CCCCCCCCCCCCCCCC(=O)OC/C=C(\C)CCCC(C)CC(C)C(C)C` (configuration not stated), for which the Potency in experiment [1] is 55.3 µM (active). Further, the Potency entry in experiment [3], in [4], in experiment [5], in experiment [6], in experiment [7] and in [8] was “inactive” each time. Further, the Potency result in experiment [9], in experiment [10], in experiment [11], in experiment [12], in experiment [13] and in experiment [15] was “inactive” in each case. The Potency entry in experiment [16], in experiment [17], in [18], in [19] and in experiment [20] was “inactive” in each case. The compound was called inactive in experiment [14].
Turning to `C=CC(=C)CC[C@]1(C)[C@H]2C[C@H](OC(=O)C(C)CC)C=C3[C@H](OC(C)=O)O[C@H](OC(C)=O)[C@@]32[C@H](OC)C[C@@H]1C` (some centres not stated), the Potency in [1] is 32.1 µM (active); in [2], 2.17 µM (active); in experiment [3], 0.769 µM (active); in [4], 4.33 µM (active); in experiment [5] it was 1.52 µM (active); in [6], 5.45 µM (active). In addition, the Potency is 4.29 µM (active) in experiment [7]; 7.62 µM (active) in experiment [9]; 8.55 µM (active) in experiment [10]; 6.05 µM (active) in experiment [11]; 12.1 µM (active) in [12]; 19.3 µM (active) in experiment [13]. The Potency is 15.2 µM (active) in experiment [16], 60.6 µM (active) in experiment [18] and 6.76 µM (active) in experiment [19]. Moreover, the Potency result in [17] and in experiment [20] was “inactive” throughout.
